Where “and” joins values, the source holds several entries; their conditions need not be identical. Equal values may be shown once. This is part of a sample that, as a whole, favours compounds with a hit. Of some 83,000 tested, about 20% had one in any assay.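 Plates (96-well) were seeded with cells, treated with compound at one concentration, and incubated for 48 hours before percent growth was determined.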 Calls of active or inactive are those of the source. Rule for the calls: active = growth percent below 10; inactive = the rest.
Key:
Experiment in all cases: NCI-60 one-dose screen, 48 h (100 = growth as untreated, 0 = no growth, -100 = all killed)
Conditions in all cases: 10 µM unless noted
SK-MEL-2 melanoma = tested on: SK-MEL-2 melanoma
EKVX NSCLC = tested on: EKVX NSCLC
SN12C renal = tested on: SN12C renal
UO-31 renal = tested on: UO-31 renal
TK-10 renal = tested on: TK-10 renal
ACHN renal = tested on: ACHN renal
CAKI-1 renal = tested on: CAKI-1 renal
A498 renal = tested on: A498 renal
CCRF-CEM leukemia = tested on: CCRF-CEM leukemia
MOLT-4 leukemia = tested on: MOLT-4 leukemia
SR leukemia = tested on: SR leukemia
RPMI-8226 leukemia = tested on: RPMI-8226 leukemia
OVCAR-8 ovarian = tested on: OVCAR-8 ovarian
OVCAR-5 ovarian = tested on: OVCAR-5 ovarian
OVCAR-4 ovarian = tested on: OVCAR-4 ovarian
SK-OV-3 ovarian = tested on: SK-OV-3 ovarian
IGROV1 ovarian = tested on: IGROV1 ovarian
OVCAR-3 ovarian = tested on: OVCAR-3 ovarian
HS 578T breast = tested on: HS 578T breast
NCI/ADR-RES ovarian = tested on: NCI/ADR-RES ovarian

Measured: growth

O=C(NNC(=S)Nc1ccccc1)c1ccncc1
inactive: SK-MEL-2 melanoma 94.3% | EKVX NSCLC 117% | SN12C renal 109% | UO-31 renal 84% | TK-10 renal 102% | ACHN renal 103% | CAKI-1 renal 133% | A498 renal 124% | CCRF-CEM leukemia 93.7% | MOLT-4 leukemia 104% | SR leukemia 99.2% | RPMI-8226 leukemia 96.8% | OVCAR-8 ovarian 104% | OVCAR-5 ovarian 107% | OVCAR-4 ovarian 116% | SK-OV-3 ovarian 118% | IGROV1 ovarian 106% | OVCAR-3 ovarian 114% | HS 578T breast 132% | NCI/ADR-RES ovarian 105%

COc1ccc(/C=C2/C(=O)N=C3N2NC(c2ccccc2)=CN3c2ccccc2)cc1
inactive: SK-MEL-2 melanoma 106% | EKVX NSCLC 103% | SN12C renal 96% | UO-31 renal 77.4% | TK-10 renal 124% | ACHN renal 96.2% | CAKI-1 renal 88.4% | A498 renal 107% | CCRF-CEM leukemia 101% | MOLT-4 leukemia 106% | SR leukemia 106% | RPMI-8226 leukemia 99.9% | OVCAR-8 ovarian 98.1% | OVCAR-5 ovarian 107% | OVCAR-4 ovarian 102% | SK-OV-3 ovarian 107% | IGROV1 ovarian 95.9% | OVCAR-3 ovarian 111% | HS 578T breast 95.4% | NCI/ADR-RES ovarian 96.9%

COC(=O)/C=C1/SC(N2N=C(c3cccs3)CC2c2ccc(F)cc2)=NC1=O (stereo not given)
active: CCRF-CEM leukemia 8.74% | MOLT-4 leukemia -3.67% | SR leukemia 7.77% | RPMI-8226 leukemia -24.2%
inactive: SK-MEL-2 melanoma 80.9% | EKVX NSCLC 94% | SN12C renal 56% | UO-31 renal 52.6% | TK-10 renal 78.5% | ACHN renal 74.4% | CAKI-1 renal 77% | A498 renal 80.5% | OVCAR-8 ovarian 44.1% | OVCAR-5 ovarian 79.1% | OVCAR-4 ovarian 84.8% | SK-OV-3 ovarian 89.2% | IGROV1 ovarian 32.3% | OVCAR-3 ovarian 11.5% | HS 578T breast 84.6% | NCI/ADR-RES ovarian 51.9%

Cc1c(C(C)(C)O)cn2ncnc(Oc3ccc(NC(=O)Nc4ccc(Cl)c(C(F)(F)F)c4)cc3)c12
inactive: SK-MEL-2 melanoma 75.9% | EKVX NSCLC 30.8% | SN12C renal 44.3% | UO-31 renal 50.9% | TK-10 renal 45.9% | ACHN renal 21% | CAKI-1 renal 29.2% | A498 renal 11.6% | CCRF-CEM leukemia 34.1% | MOLT-4 leukemia 18.2% | RPMI-8226 leukemia 37% | OVCAR-8 ovarian 49.1% | OVCAR-5 ovarian 100% | OVCAR-4 ovarian 21% | SK-OV-3 ovarian 83.9% | IGROV1 ovarian 37.6% | OVCAR-3 ovarian 26.2% | HS 578T breast 49.4% | NCI/ADR-RES ovarian 64%
active: SR leukemia -3.12%

COc1cc(/C=C(/c2ccccc2)[N+](=O)[O-])c(OC)c2c1OCO2
inactive: SK-OV-3 ovarian 63% | HS 578T breast 31% | NCI/ADR-RES ovarian 10.7%
active: SK-MEL-2 melanoma -23% | EKVX NSCLC -10.5% | SN12C renal -39% | UO-31 renal -100% | TK-10 renal -88.1% | ACHN renal -70.1% | CAKI-1 renal -65.2% | A498 renal -14% | CCRF-CEM leukemia -6.26% | MOLT-4 leukemia -10.5% | SR leukemia -18.9% | RPMI-8226 leukemia -19.7% | OVCAR-8 ovarian -1.64% | OVCAR-5 ovarian -36.7% | OVCAR-4 ovarian -25.9% | IGROV1 ovarian -41.8% | OVCAR-3 ovarian -97.4%

COc1ccc(C(=O)c2ccc(OC)c(OC)c2OC)cc1
inactive: SK-MEL-2 melanoma 17.6% and 57.5% | EKVX NSCLC 48.1% and 39% | SN12C renal 56.1% and 43.4% | UO-31 renal 41.8% and 24.1% | TK-10 renal 34.4% and 54.2% | ACHN renal 42.5% and 53.8% | CAKI-1 renal 14.4% and 21% | CCRF-CEM leukemia 37.3% | MOLT-4 leukemia 41.5% and 36.8% | RPMI-8226 leukemia 35.3% and 27.4% | OVCAR-8 ovarian 41.8% and 47.4% | OVCAR-5 ovarian 83.1% and 49.9% | OVCAR-4 ovarian 82.8% and 42.8% | IGROV1 ovarian 25.7% and 11.9%
18% (inactive) and 3.38% (active): SK-OV-3 ovarian
18.5% (inactive) and -13.9% (active): NCI/ADR-RES ovarian
active: A498 renal 4.87% and -9.47% | OVCAR-3 ovarian -22.8% and -39.4% | HS 578T breast -9.55% and -14.2%
43.5% (inactive) and 8.36% (active): SR leukemia

COc1ccc(S(=O)(=O)Nc2cc(Sc3cccc4cccnc34)c(O)c3ccccc23)cc1
inactive: EKVX NSCLC 36.7% | SN12C renal 17.2% | UO-31 renal 27.4% | TK-10 renal 23.4% | CAKI-1 renal 20% | A498 renal 65.2% | CCRF-CEM leukemia 13.4% | OVCAR-5 ovarian 42.3% | SK-OV-3 ovarian 50.7% | HS 578T breast 47.2% | NCI/ADR-RES ovarian 11.1%
active: SK-MEL-2 melanoma 5.09% | ACHN renal 7.43% | MOLT-4 leukemia -4.51% | SR leukemia 8.57% | RPMI-8226 leukemia 5.31% | OVCAR-8 ovarian 9.48% | OVCAR-4 ovarian -99.4% | IGROV1 ovarian 5.99% | OVCAR-3 ovarian -81.8%

O=C1/C(=C/c2cn(-c3ccccc3)nc2-c2ccccc2)SC(=S)N1c1ccccc1
inactive: SK-MEL-2 melanoma 110% | EKVX NSCLC 99% | SN12C renal 90.7% | UO-31 renal 82.3% | TK-10 renal 106% | ACHN renal 95.5% | CAKI-1 renal 87.2% | A498 renal 91.1% | CCRF-CEM leukemia 101% | MOLT-4 leukemia 109% | SR leukemia 108% | RPMI-8226 leukemia 107% | OVCAR-8 ovarian 104% | OVCAR-5 ovarian 106% | OVCAR-4 ovarian 103% | SK-OV-3 ovarian 111% | IGROV1 ovarian 94.5% | OVCAR-3 ovarian 109% | HS 578T breast 101% | NCI/ADR-RES ovarian 103%

CCCNNC(=O)/C=C/c1ccc(CNCCc2c(C)[nH]c3ccccc23)cc1
active: TK-10 renal -16.2% [2.5 µM] | ACHN renal -15.4% [2.5 µM] | CAKI-1 renal -4.92% [2.5 µM] | A498 renal -37.6% [2.5 µM] | OVCAR-5 ovarian 1.96% [2.5 µM] | SK-OV-3 ovarian 0.0389% [2.5 µM] | IGROV1 ovarian 9.05% [2.5 µM]
inactive: SK-MEL-2 melanoma 13.7% [2.5 µM] | EKVX NSCLC 50.4% [2.5 µM] | SN12C renal 26.3% [2.5 µM] | UO-31 renal 13.8% [2.5 µM] | CCRF-CEM leukemia 27.6% [2.5 µM] | MOLT-4 leukemia 13.3% [2.5 µM] | SR leukemia 20.1% [2.5 µM] | RPMI-8226 leukemia 16.3% [2.5 µM] | OVCAR-8 ovarian 10.8% [2.5 µM] | OVCAR-4 ovarian 41.6% [2.5 µM] | OVCAR-3 ovarian 19.8% [2.5 µM] | HS 578T breast 35.3% [2.5 µM] | NCI/ADR-RES ovarian 50% [2.5 µM]

COc1ccc(C/C(C)=C(\c2ccc(O)cc2)c2ccc(OCCCN(C)C)cc2)cc1
inactive: SK-MEL-2 melanoma 88.4% | EKVX NSCLC 98.2% | SN12C renal 93.3% | UO-31 renal 77.7% | TK-10 renal 86.9% | ACHN renal 109% | CAKI-1 renal 107% | A498 renal 101% | CCRF-CEM leukemia 73.9% | MOLT-4 leukemia 68.8% | SR leukemia 59.7% | RPMI-8226 leukemia 86.8% | OVCAR-8 ovarian 89.5% | OVCAR-5 ovarian 102% | OVCAR-4 ovarian 92.6% | SK-OV-3 ovarian 101% | IGROV1 ovarian 102% | OVCAR-3 ovarian 98.3% | HS 578T breast 89% | NCI/ADR-RES ovarian 98.5%

COc1ccc(CN2CCc3c(Cl)nc(N)nc3C2=O)c(OC)c1
active: SK-MEL-2 melanoma -30.2% [100 µM] | EKVX NSCLC 5.84% [100 µM] | CCRF-CEM leukemia 3.61% [100 µM] | SR leukemia 3.87% [100 µM] | OVCAR-8 ovarian 1.04% [100 µM] | SK-OV-3 ovarian 8.93% [100 µM] | IGROV1 ovarian -37.3% [100 µM] | OVCAR-3 ovarian -22.4% [100 µM] | NCI/ADR-RES ovarian 4.29% [100 µM]
inactive: SN12C renal 17.2% [100 µM] | UO-31 renal 27.9% [100 µM] | TK-10 renal 22.2% [100 µM] | ACHN renal 32.3% [100 µM] | CAKI-1 renal 23.4% [100 µM] | A498 renal 35.7% [100 µM] | MOLT-4 leukemia 13% [100 µM] | RPMI-8226 leukemia 12.7% [100 µM] | OVCAR-5 ovarian 45.1% [100 µM] | OVCAR-4 ovarian 15.2% [100 µM] | HS 578T breast 49.9% [100 µM]

O=C(/C=C/c1ccc(F)cc1)Nc1ncc(Cc2ccc(F)cc2)s1
inactive: SK-MEL-2 melanoma 32.3% | EKVX NSCLC 32.1% | SN12C renal 50.6% | UO-31 renal 39% | TK-10 renal 47.2% | ACHN renal 32.5% | CAKI-1 renal 27.5% | A498 renal 21.8% | CCRF-CEM leukemia 34% | MOLT-4 leukemia 30.9% | SR leukemia 25.2% | RPMI-8226 leukemia 44.9% | OVCAR-8 ovarian 51.9% | OVCAR-5 ovarian 62.8% | OVCAR-4 ovarian 64.3% | SK-OV-3 ovarian 41.4% | IGROV1 ovarian 46.8% | OVCAR-3 ovarian 12.4% | HS 578T breast 23% | NCI/ADR-RES ovarian 35.5%

COc1ccc(/C=C2\COc3ccc(O)c(O)c3C2=O)c(OC)c1OC
inactive: SK-MEL-2 melanoma 70.3% | EKVX NSCLC 65.7% | TK-10 renal 45.1% | ACHN renal 12.5% | CAKI-1 renal 39% | A498 renal 109% | OVCAR-5 ovarian 36.2% | OVCAR-4 ovarian 27.8% | SK-OV-3 ovarian 67% | IGROV1 ovarian 16.9% | HS 578T breast 27.9% | NCI/ADR-RES ovarian 27%
active: SN12C renal 0.808% | UO-31 renal -5.7% | CCRF-CEM leukemia 3.07% | MOLT-4 leukemia 1.41% | SR leukemia 9.47% | RPMI-8226 leukemia -23.6% | OVCAR-8 ovarian 8.41% | OVCAR-3 ovarian 9.03%

Reference: PubChem BioAssay (NCI)
